Reference: PubChem BioAssay (NCATS)
Inconclusive results are not listed. Active and inactive are the calls of the source. The call rests on the fitted dose curve; in most records, active means well fitted curve in the direction sought with a large enough effect; inconclusive means small, poorly fitted or top-dose-only effect, or another doubt; inactive means no such curve, though single readings can be large; an effect the other way counts as inactive or inconclusive. Where a SMILES comes first, the peptide text is derived from it. The star is where a group is joined. Cbz = O=C(OCc1ccccc1)*; CH2F = FC*

Experiments:
CRL-7250 = normal cell line; experiment: Cytotoxic Profiling of Annotated Libraries Using Quantitative High-Throughput Screening (AID 1296008); settings: Five cell lines viability, CellTiter-Glo ATP luminescence, 48-72 h; max response: stronger effect = lower value; further: nearly all actives have a fitted effect of over 60% in size; on max response: on the % scale 0 is the no-effect control and ±100 the full control effect
Summary of the method: (§1)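 Cells exposed to compounds for 48 or 72 hr at 37 degrees Celsius. Viability read as ATP-coupled luminescence with CellTiter-Glo after 10 min at room temperature.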

HEK293 = experiment: as above; settings: Five cell lines viability, CellTiter-Glo ATP luminescence, 48-72 h; max response: stronger effect = lower value
Summary of the method: as §1

HaCat [1] = experiment: as above; settings: Five cell lines viability, CellTiter-Glo ATP luminescence, 48-72 h; max response: stronger effect = lower value
Summary of the method: as §1

KB-3-1 = experiment: as above; settings: Five cell lines viability, CellTiter-Glo ATP luminescence, 48-72 h; max response: stronger effect = lower value
Summary of the method: as §1

NIH3T3 [2] = experiment: as above; settings: Five cell lines viability, CellTiter-Glo ATP luminescence, 48-72 h; max response: stronger effect = lower value
Summary of the method: as §1

HACAT [3] = experiment: qHTS assay to identify novel small-molecules to repurpose for Merkel cell carcinoma treatment (AID 1296009); settings: MCC and control cell lines, CellTiter-Glo viability, 72 h; at 44.8 µM (top of the series) unless noted; further: nearly all actives have a fitted effect of over 60% in size
Summary of the method: (§2)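 CellTiter-Glo luminescence after 72 hr compound exposure at 37 degree celsius gave cell viability. Libraries NPC and MIPE were run as 8- and 11-point dose responses; RLUs normalized to DMSO (negative) and no-cell (cytotoxicity) controls.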

NIH3T3 [4] = experiment: as above; settings: MCC and control cell lines, CellTiter-Glo viability, 72 h; at 44.8 µM (top of the series) unless noted
Summary of the method: as §2

C33A = experiment: Primary qHTS to identify gynecologic anti-cancer compounds using libraries of approved drugs and bioactive compounds (AID 1345084); settings: Gynecologic cancer cell panel viability, ATPlite luminescence, 48 h; series mostly up to 57.5 µM; further: on the % scale 0 is the no-effect control and ±100 the full control effect; nearly all actives have a fitted effect of over 55% in size
Summary of the method: (§3)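 ATP-based viability (ATPlite), 1,000 cells/well, 16 h pre-incubation, 48 h compound at 37 C, 5% CO2, 15 min RT before read.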

CAOV3 = experiment: as above; settings: Gynecologic cancer cell panel viability, ATPlite luminescence, 48 h; series mostly up to 57.5 µM
Summary of the method: as §3

CASKI = experiment: as above; settings: Gynecologic cancer cell panel viability, ATPlite luminescence, 48 h; series mostly up to 57.5 µM
Summary of the method: as §3

Es-2 = experiment: as above; settings: Gynecologic cancer cell panel viability, ATPlite luminescence, 48 h; series mostly up to 57.5 µM
Summary of the method: as §3

HeLa = experiment: as above; settings: Gynecologic cancer cell panel viability, ATPlite luminescence, 48 h; series mostly up to 57.5 µM
Summary of the method: as §3

Hek293T = experiment: as above; settings: Gynecologic cancer cell panel viability, ATPlite luminescence, 48 h, control line for the selectivity index; series mostly up to 57.5 µM
Summary of the method: as §3

JEG-3 = experiment: as above; settings: Gynecologic cancer cell panel viability, ATPlite luminescence, 48 h; series mostly up to 57.5 µM
Summary of the method: as §3

Cn1cc(-c2c[nH]c3ncnc(N4CCOCC4)c23)cn1
inactive: max response (CRL-7250) 0.569% | max response (HEK293) -23.9% | outcome (HaCat [1]) | outcome (KB-3-1) | outcome (NIH3T3 [2]) | outcome (HACAT [3]) | outcome (NIH3T3 [4]) | Potency (C33A) | Potency (CAOV3) | outcome (CASKI) | Potency (Es-2) | Potency (HeLa) | Potency (Hek293T) | Potency (JEG-3)

CC(=O)OCC1=CCC2C(C)(C)CCCC2(C)C12CCC(C)(CC(=O)O)O2 (stereo not given)
inactive: max response (CRL-7250) -2.76% | max response (HEK293) -0.588% | outcome (HaCat [1]) | max response (KB-3-1) 5.22% | outcome (NIH3T3 [2]) | outcome (HACAT [3]) | outcome (NIH3T3 [4]) | Potency (C33A) | outcome (CASKI) | Potency (Es-2) | Potency (HeLa) | Potency (Hek293T)

COc1ccc(C2(O)c3c(ccc4c3OC(C)(CCC=C(C)C)C=C4)NC(=O)C2OC)cc1 (stereo not given)
inactive: outcome (CRL-7250) | max response (HEK293) -6.81% | outcome (HaCat [1]) | max response (KB-3-1) 5.8% | outcome (NIH3T3 [2]) | outcome (HACAT [3]) inactive [at 17.4 µM] | outcome (NIH3T3 [4]) inactive [at 17.4 µM] | Potency (C33A) | Potency (CAOV3) | Potency (Es-2) | Potency (HeLa) | Potency (Hek293T) | Potency (JEG-3)

COc1cc([C@H]2OC[C@](O)(Cc3ccc(O[C@@H]4O[C@H](CO)[C@@H](O)[C@H](O)[C@H]4O)c(OC)c3)[C@@H]2CO)ccc1O
inactive: max response (CRL-7250) -8.35% | max response (HEK293) 1.25% | outcome (HaCat [1]) | max response (KB-3-1) 0.848% | outcome (NIH3T3 [2]) | outcome (HACAT [3]) inactive [at 17.4 µM] | outcome (NIH3T3 [4]) inactive [at 17.4 µM] | Potency (C33A) | outcome (CASKI) | Potency (Es-2) | Potency (HeLa) | Potency (Hek293T) | Potency (JEG-3)

CNC(=O)c1ccc2c(c1)CCO[C@H]2CCN1CCN(c2ccc(C(N)=O)cc2)CC1
inactive: max response (CRL-7250) 0.998% | max response (HEK293) 3.1% | outcome (HaCat [1]) | max response (KB-3-1) -1.44% | outcome (NIH3T3 [2]) | outcome (HACAT [3]) | outcome (NIH3T3 [4]) | Potency (C33A) | Potency (CAOV3) | outcome (CASKI) | Potency (Es-2) | Potency (HeLa) | Potency (Hek293T) | Potency (JEG-3)

CC1C2=CC(=O)OC2(O)CC2C1C(O)CC1C(C)(CO)CCCC21C (stereo not given)
inactive: outcome (CRL-7250) | max response (HEK293) 2.57% | outcome (HaCat [1]) | max response (KB-3-1) 0.829% | outcome (NIH3T3 [2]) | outcome (HACAT [3]) | outcome (NIH3T3 [4]) | Potency (C33A) | Potency (CAOV3) | outcome (CASKI) | Potency (Es-2) | Potency (HeLa) | Potency (Hek293T) | Potency (JEG-3)

COc1cc(O)cc(C)c1C(=O)O[C@H]1[C@@H](O)[C@@H](n2ccc(=O)[nH]c2=O)O[C@@H]1CO
inactive: max response (CRL-7250) -0.148% | max response (HEK293) -4.61% | outcome (HaCat [1]) | max response (KB-3-1) -0.769% | outcome (NIH3T3 [2]) | outcome (HACAT [3]) inactive [at 17.4 µM] | outcome (NIH3T3 [4]) inactive [at 17.4 µM] | Potency (C33A) | outcome (CASKI) | Potency (Es-2) | Potency (HeLa) | Potency (Hek293T) | Potency (JEG-3)

CCOC(=O)CSc1nc2c(sc3ccccc32)c(=O)n1CCCN1CCCC1
inactive: outcome (CRL-7250) | max response (HEK293) -12.6% | outcome (HaCat [1]) | outcome (KB-3-1) | outcome (NIH3T3 [2]) | outcome (HACAT [3]) | outcome (NIH3T3 [4]) | Potency (C33A) | Potency (CAOV3) | outcome (CASKI) | Potency (Es-2) | Potency (Hek293T) | Potency (JEG-3)

COC(=O)CC[C@H](NC(=O)[C@H](CC(C)C)NC(=O)OCc1ccccc1)C(=O)N[C@@H](Cc1cnc[nH]1)C(=O)N[C@@H](CC(=O)OC)C(=O)CF (Cbz-LE(OMe)HD(OMe)-CH2F)
inactive: outcome (CRL-7250) | max response (HEK293) 2.63% | outcome (HaCat [1]) | outcome (KB-3-1) | outcome (NIH3T3 [2]) | outcome (HACAT [3]) inactive [at 9.27 µM] | outcome (NIH3T3 [4]) inactive [at 9.27 µM] | activity change, negative = cytotoxicity (C33A) 16.8% [at 11.6 µM] | activity change, negative = cytotoxicity (CAOV3) 7.02% [at 11.6 µM] | activity change, negative = cytotoxicity (CASKI) 26% [at 11.6 µM] | activity change, negative = cytotoxicity (Es-2) 0.76% [at 11.6 µM] | activity change, negative = cytotoxicity (HeLa) 6.25% [at 11.6 µM] | activity change, negative = cytotoxicity (Hek293T) 2.96% [at 11.6 µM] | activity change, negative = cytotoxicity (JEG-3) -14.9% [at 11.6 µM]

CC(C)(O)C1CCC2(C)CCCC(C)(O)C2C1 (stereo not given)
inactive: max response (CRL-7250) -27.4% | max response (HEK293) 2.93% | outcome (HaCat [1]) | max response (KB-3-1) 8.99% | outcome (NIH3T3 [2]) | outcome (HACAT [3]) | outcome (NIH3T3 [4]) | Potency (C33A) | outcome (CASKI) | Potency (Es-2) | Potency (HeLa) | Potency (Hek293T) | Potency (JEG-3)

COc1cc(/C=C/CO[C@@H]2O[C@H](CO)[C@@H](O)[C@H](O)[C@H]2O)cc(OC)c1O[C@@H]1O[C@H](CO)[C@@H](O)[C@H](O)[C@H]1O
inactive: max response (CRL-7250) -7.94% | max response (HEK293) -7.31% | outcome (HaCat [1]) | outcome (KB-3-1) | outcome (NIH3T3 [2]) | outcome (HACAT [3]) inactive [at 17.4 µM] | outcome (NIH3T3 [4]) inactive [at 17.4 µM] | Potency (C33A) | Potency (CAOV3) | outcome (CASKI) | Potency (Es-2) | Potency (HeLa) | Potency (Hek293T) | Potency (JEG-3)

C=C1[C@H](OC(C)=O)[C@H]2[C@@H](OC(C)=O)C(C)C[C@]2(OC(C)=O)C(=O)[C@H](C)/C=C/C(C)(C)C(=O)[C@H](OC(=O)C(C)C)[C@H]1OC(C)=O (stereo not given in full)
inactive: max response (CRL-7250) 2.65% | max response (HEK293) -3.57% | outcome (HaCat [1]) | outcome (KB-3-1) | outcome (NIH3T3 [2]) | outcome (HACAT [3]) inactive [at 17.4 µM] | outcome (NIH3T3 [4]) inactive [at 17.4 µM] | Potency (C33A) | Potency (CAOV3) | outcome (CASKI) | Potency (Es-2) | Potency (Hek293T) | Potency (JEG-3)
